Only a selection was taken, and hits are over-represented in it overall.
BL2 CD40 inh = CD40 pathway inhibition in BL2 cells. BL2 NF-kB luciferase reporter, CD40L-induced, 4 h. inhibition, % at 10 µM. actives 0.94% (n = 83,000);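 active = mean inhibition of at least 50% with a set share of replicates also reaching that level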
Each line names hits and unclear results; the compound was inactive in the other large screens; ! = not active in a repeat; [ ] = another dose, or the depositor's remark.

CC(C)Cc1ccc(C(C)/C=C2/CCC(CN3CCCCC3)C2=O)cc1 (centres undefined)	BL2 CD40 inh 65.7
CC12CCC(C(=NO)C1=NO)C2(C)C (centres undefined)	none
N#C[C@H]1[C@H](c2ccccc2-c2ccc(F)cc2)[C@H](CO)N1C(=O)NC1CCCCC1	none
CC(C)c1ccc(NC(=O)Nc2nc(C(N)COCc3ccccc3)cs2)cc1 (centres undefined)	BL2 CD40 inh 57.0
Cc1ccccc1-c1ccc(C2[C@@H]3CN(C(=O)Nc4cccc(F)c4)C[C@H]2N3)cc1 (some centres undefined)	BL2 CD40 inh 62[25 µM]
CN1CCN(Cc2ccc(-c3ccc(Cl)cc3)o2)CC1	none
C[C@H](NC(=O)C[C@@H]1C[C@H]2c3cc(NC(=O)NC4CCCC4)ccc3O[C@H]2[C@H](CO)O1)c1ccccc1	none
CCOC(=O)c1c(-c2ccc(C)o2)csc1NC(=O)CN1CCCCC1	BL2 CD40 inh 62.6
N#C[C@H]1[C@H](c2ccc(C#Cc3ccccc3F)cc2)[C@@H](CO)N1C(=O)C1CC1	BL2 CD40 inh 50[25 µM]
CCOC(=O)c1c(-c2ccc(C)o2)csc1NC(=O)CN1CCOCC1	none
COCCOC(=O)C1=C(C)NC(C)=C(C(=O)OC(C)C)C1c1cccc([N+](=O)[O-])c1 (centres undefined)	none
CN(C)CCCCOc1ccc(F)cc1	none
O=C(Cc1ccccc1)N1CC[C@H]2[C@H](CO)Nc3ccc(-c4cccc(F)c4)cc3[C@H]21	none
COc1ccc(-c2nc(NC(=O)c3nc4nccc(C)n4n3)sc2C)cc1	none
C=C(CN(C)C)C(=O)c1ccc(C)cc1C	BL2 CD40 inh 93
Cc1ccc(S(=O)(=O)/N=C/c2ccco2)cc1	none
COc1ccc(CNn2c(-c3cccc(C)c3)nc3ccccc3c2=O)cc1OC	none
CCOC(=O)C1CCN(C(=O)c2cccs2)CC1	none
Cc1cccc(S(=O)(=O)N[C@@H]2CC[C@H](CCNC(=O)Nc3cc(F)ccc3F)O[C@@H]2CO)c1	none
Cc1ccc(OC(=O)CCC(=O)Oc2ccc(C)cc2C)c(C)c1	none
O=C(C1CCOCC1)N1CC(=O)N2[C@H](CO)[C@@H](c3ccc(C#CCc4ccccc4)cc3)[C@H]2C1	none
O=C(COC(=O)COc1ccccc1)Nc1ccc(Br)cc1F	none
CCc1cnc(N2[C@H](C#N)[C@H](c3ccc(C#Cc4ccccc4F)cc3)[C@@H]2CO)s1	none
C[C@H]1C[C@H]2[C@@H]3CCC4=CC(=O)C=C[C@]4(C)[C@@]3(Cl)[C@@H](O)C[C@]2(C)[C@@]1(O)C(=O)CO	none
N#C[C@H]1[C@H](c2ccc(C#Cc3ccc(F)cc3)cc2)[C@H](CO)N1C(=O)C1CCCC1	none
c1cncc(-c2nc(-c3ccc4c(c3)OCCO4)cs2)c1	none
COc1ccc(-c2cccc(NC(=O)c3ccco3)c2)nn1	none
COc1cccc(C#Cc2ccc([C@@H]3[C@@H](C#N)N(C(=O)c4ccccn4)[C@@H]3CO)cc2)c1	none
Cc1cc(=O)n2c(-c3ccccc3C)n[nH]c2n1	none
O=C(CN(c1ccc(F)cc1)S(=O)(=O)c1ccc2c(c1)OCCO2)Nc1cccnc1	none
CC(C)C#Cc1ccc([C@@H]2[C@@H](C#N)N(C(=O)c3ccccn3)[C@@H]2CO)cc1	none
CC1CCc2c(sc(NC(=O)COC(=O)C3CCCO3)c2C#N)C1 (centres undefined)	none
CC(=O)c1cccc(NC(=O)/C=C/c2ccc(S(=O)(=O)N3CCOCC3)cc2)c1	none
N#C[C@@H]1[C@H](c2ccc(C#CC3CCCC3)cc2)[C@H](CO)N1C(=O)Nc1ccc(F)cc1	none
Cc1ccc(-n2ncc3c(N4CCN(c5ccccc5)CC4)ncnc32)c(C)c1	none
CCNc1ccc(S(=O)(=O)N2CCOCC2)cc1NCC(=O)Nc1cccc(Br)c1	none
Cc1ccc(C(=O)Nc2ccccc2N2CCCCC2)cc1S(=O)(=O)N1CCOCC1	none
CCc1cnc(N2[C@@H](C#N)[C@@H](c3ccc(C#CCC4CCCC4)cc3)[C@@H]2CO)s1	none
CCN1C(=O)C(CC(=O)Nc2ccc(F)cc2)N(Cc2ccc3c(c2)OCO3)C1=S (centres undefined)	none
CO[C@H]1CN(C)C(=O)c2cccc(C#N)c2OCC[C@@H]2CC[C@@H](OC)[C@@H](CN(C)C(=O)[C@@H]1C)O2	none
O=C(CCN1CCC(c2ccccc2)C1)c1ccc2c(c1)OCCO2 (centres undefined)	BL2 CD40 inh 45.0
Cc1ccc(CNC(=O)CCS(=O)(=O)c2ccc(C)cc2)cc1	none
CCOC(=O)c1c(-c2ccc(C)o2)csc1NC(=O)COC(=O)c1cccs1	BL2 CD40 inh 80.4
Cc1ccc(S(=O)(=O)NCCC(=O)Nc2ccc3c(c2)OCO3)cc1	none
Cc1noc(NS(=O)(=O)c2ccc(NS(=O)(=O)c3ccc(Cl)cc3)cc2)c1C	none
O=S(=O)(c1cccc2cccnc12)N1CCN(c2ccccn2)CC1	none
C[C@H](CO)N1C[C@H](C)[C@H](CN(C)S(C)(=O)=O)OCc2cn(nn2)CCCC1=O	none
Cc1cccc(-n2ncc3c(N4CCOCC4)ncnc32)c1	BL2 CD40 inh 78.2

Bioassay records deposited in PubChem by Broad Institute.
